Compound activity (PubChem)
This is a sample that favours compounds with a hit; in the whole collection about 9.8% have one here.
CBFb-RUNX1 inh – qHTS Assay for Compounds Blocking the Interaction Between CBF-beta and RUNX1 for the Treatment of Acute Myeloid Leukemia. Runt-related transcription factor 1 (Homo sapiens) + Core-binding factor subunit beta …. AlphaScreen CBFb-His/RUNX1-biotin binding, biochemical. Potency, µM (highest dose often 59.8 µM), inactives show at the top dose activity, negative = inhibition, hits mostly inhibitors. 230,000 tested, under 10 active. AID 1477, 2009; active = well fitted curve in the direction sought with a large enough effect; inconclusive = small, poorly fitted or top-dose-only effect, or another doubt; inactive = no such curve, though single readings can be large; an effect the other way counts as inactive or inconclusive; also: % of control where 0% means no effect
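Read-out: AlphaScreen. Format: His-CBF-beta with biotinylated RUNX1 (30 nM each) preincubated 20 min, compound 15 min, Ni-chelate plus streptavidin beads 90 min; room temperature throughout.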
JMJD2E inh – qHTS Assay for Inhibitors of Human Jumonji Domain Containing 2E (JMJD2E). Lysine-specific demethylase 4E (Homo sapiens), B2RXH2. 1.6% of 230,000 active. Potency, µM (top dose mostly 57.1 µM), for inactives: at the top dose activity change, negative = inhibition, hits mostly inhibitors. JMJD2E catalytic domain, FDH-coupled NADH fluorescence (FDH is formaldehyde dehydrogenase);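 also: potency is read from the fitted curve at half-maximal effect; 0% = wells with enzyme and -100% = buffer wells without enzyme; nearly all actives have a fitted effect of over 50% in size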
HttQ103 aggreg – qHTS Multiplex Assay to Identify Dual Action Probes in a Cell Model of Huntington: Aggregate Formation (GFP); Potency, µM (top dose mostly 46.1 µM), for the others: top-dose activity change, negative = inhibition, usual class: inhibitors; 1.1% of 220,000 active; AID 1688, 2009; PC12 HttQ103-GFP aggregates, Acumen cytometry, 40 h; active = well fitted curve in the direction sought with a large enough effect; inconclusive = small, poorly fitted or top-dose-only effect, or another doubt; inactive = no such curve, though single readings can be large; an effect the other way counts as inactive or inconclusive; also: potency is read from the fitted curve at half-maximal effect; % is scaled to controls: 0 for no effect and ±100 for the full control effect; nearly all actives have a fitted effect of over 60% in size
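Ecdysone-promoter PC12 model expressing HTT exon 1 Q103 fused to GFP, induced by tebufenozide at 100 nM final. Compounds titrated; aggregates sized 1–25 µm scored on a 488 nm laser cytometer.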
HTT cytoprotect – qHTS Multiplex Assay to Identify Dual Action Probes in a Cell Model of Huntington: Cytoprotection (ATP); PC12 HTT-Q103 induced, cytoprotection, ATP luminescence, 40 h; Potency, µM (titrated, usually from 56.4 µM), inactives show cytoprotection (ATP increase), most hits filed as activators; 0.14% of 230,000 active; AID 1471, 2008; active = well fitted curve in the direction sought with a large enough effect; inconclusive = small, poorly fitted or top-dose-only effect, or another doubt; inactive = no such curve, though single readings can be large; an effect the other way counts as inactive or inconclusive; also: potency is read from the fitted curve at half-maximal effect; % of control where 0% means no effect; nearly all actives have a fitted effect of over 45% in size
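Cells were plated at 1500 per well in phenol red-free DMEM with 5% equine and 5% calf serum. Tebufenozide (100 nM final) and compounds were added, then ATPlite reagent, and luminescence was read.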
HPGD block – qHTS Assay for Inhibitors of HPGD (15-Hydroxyprostaglandin Dehydrogenase) | AID 894, 2007 | 4.3% of 150,000 active | 15-hydroxyprostaglandin dehydrogenase [NAD(+)] (Homo sapiens), P15428 | Potency, µM, for inactives: top-dose activity change, negative = inhibition, actives largely listed as inhibitors | purified HPGD, NADH fluorescence kinetic, PGE2 substrate; also: potency is read from the fitted curve at half-maximal effect; % is scaled to controls: 0 for no effect and ±100 for the full control effect
Target sequence (P15428 whole entry, looked up): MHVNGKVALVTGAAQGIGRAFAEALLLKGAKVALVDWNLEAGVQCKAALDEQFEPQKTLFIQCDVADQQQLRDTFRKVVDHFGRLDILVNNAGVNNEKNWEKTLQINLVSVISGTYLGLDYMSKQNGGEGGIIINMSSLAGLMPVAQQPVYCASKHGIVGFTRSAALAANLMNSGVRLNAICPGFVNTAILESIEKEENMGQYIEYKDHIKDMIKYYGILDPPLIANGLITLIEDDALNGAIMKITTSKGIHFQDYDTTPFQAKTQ
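NADH formation kinetics: reaction with 30 uM PGE2 and 1 mM NAD+ (final), 20 nM enzyme, Tris-HCl pH 8 with Tween 20, after 15 min compound preincubation at room temperature. Fluorescence change, last versus first of five reads.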
ALDH1A1 block – qHTS Assay for Inhibitors of Aldehyde Dehydrogenase 1 (ALDH1A1); Purified ALDH1A1, NADH fluorescence, propionaldehyde substrate; Potency, µM (top dose mostly 75.3 µM), for the others: at the highest dose activity, negative = inhibition, actives largely listed as inhibitors; 7.3% of 220,000 active; Aldehyde dehydrogenase 1A1 (Homo sapiens), P00352; AID 1030, 2008;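 also: potency is read from the fitted curve at half-maximal effect; plate controls were no enzyme wells and a reference inhibitor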
Target sequence (P00352 whole entry, looked up): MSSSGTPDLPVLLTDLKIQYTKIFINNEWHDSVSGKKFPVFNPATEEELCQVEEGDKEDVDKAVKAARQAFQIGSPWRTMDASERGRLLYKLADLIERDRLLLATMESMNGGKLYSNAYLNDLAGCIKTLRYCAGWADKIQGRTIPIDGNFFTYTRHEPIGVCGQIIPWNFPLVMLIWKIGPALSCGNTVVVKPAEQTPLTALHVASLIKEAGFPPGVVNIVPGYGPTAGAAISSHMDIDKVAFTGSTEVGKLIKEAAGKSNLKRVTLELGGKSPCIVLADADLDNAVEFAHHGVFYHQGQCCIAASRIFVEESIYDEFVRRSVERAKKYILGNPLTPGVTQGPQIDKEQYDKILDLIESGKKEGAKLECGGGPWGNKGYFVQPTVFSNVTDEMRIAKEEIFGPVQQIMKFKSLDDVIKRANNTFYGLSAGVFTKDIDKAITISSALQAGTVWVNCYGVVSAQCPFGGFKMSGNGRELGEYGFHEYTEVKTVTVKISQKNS
Active calls of the source: *; ? = inconclusive; nt = not tested or not shown; ! = a repeat was not active; [ ] = dose if it differs, or a comment. Unless noted, calls follow the shape of the dose curve; as a rule, active = well fitted inhibition curve with a large enough effect (not every such curve was filed as active); inconclusive = small, poorly fitted or top-dose-only effect, or another doubt; inactive = no such curve, though single readings can be large or run the other way.

SMILES | CBFb-RUNX1 inh | JMJD2E inh | HttQ103 aggreg | HTT cytoprotect | HPGD block | ALDH1A1 block
COc1cc(/C=N/NC(=O)CC2(C)OCCCO2)ccc1OCc1ccc(Cl)cc1Cl | 2% | -17% | -1% | 14%[10 µM] | -22% | 0%
Cc1ccccc1-c1nc(N(C)C)c2ccccc2n1 | nt | nt | nt | -24% | nt | 7%
COc1cc(/C=N/Nc2nc(Nc3ccccc3)nc(-n3nc(C)cc3C)n2)cc(OC)c1OC | -6% | 3% | ? | -10%[10 µM] | ? | -8%
COc1cccc(Nc2ncc3nc(CCc4ccccc4)c(=O)n(C[C@H]4CCCO4)c3n2)c1 | nt | nt | nt | -36% | ? | 25µM*
CN(C)C(CNC(=S)Nc1cccc(Cl)c1)c1cccnc1 (stereo not given) | -3% | 14% | 4% | -16% | nt | 5%
COc1ccc(C2OC(=O)c3ccccc3S2)cc1 (stereo not given) | 16% | 9% | -1% | -8%[10 µM] | ? | -16%
Cc1ncc([N+](=O)[O-])n1Cc1ccc(Br)cc1 | -2% | -5% | -36%[9.22 µM] | -17% | nt | 8%
O=C(NN1CCN(Cc2ccccc2)CC1)c1ccc(N2CCOCC2)c([N+](=O)[O-])c1 | 6% | -5% | 8% | -15% | nt | 2.2µM*
COc1cc(OC)cc(C(=O)Nc2c(C)nn(-c3ccccc3)c2C)c1 | 4% | -3% | -9% | 2% | nt | 9%
O=C(N/N=C/c1ccc(O)c(O)c1O)/C(=C/c1ccc([N+](=O)[O-])cc1)NC(=O)c1ccccc1 | nt | 10µM* | 2% | -25% | 25µM* | 10µM*
COC(=O)c1cc2ccccn2c2c(C(=O)OC)c(C(=O)OC)cc1-2 | -9% | -3% | 8% | -17% | -20% | 2%
FC(F)(F)c1cnc(-c2cnc(-c3cccnc3)nc2)c(Cl)c1 | -4% | -9% | 2% | -27% | nt | 5%
COc1cccc(N2C(=O)CC(N3CCC(c4nc5ccccc5[nH]4)CC3)C2=O)c1 (stereo not given) | 1% | -4% | -4% | 27% | -14% | 32µM*
Cn1c(=O)c2c(nc(CN3CCN(CCO)CC3)n2Cc2cccc3ccccc23)n(C)c1=O | -3% | 2% | -9% | 0%[0.074 µM] | -2% | 4.5µM*
COc1ccccc1-n1cnc2cc(C(=O)NC3CCCC3)ccc21 | -4% | -11% | ? | 11%[10 µM] | 16µM* | 3%
CN1CCC(=C2c3ccccc3C(O)c3ccccc32)CC1 (stereo not given) | 12% | 5% | -15%[9.22 µM] | 11%[10 µM] | nt | nt
Oc1cc2c(c(Cl)c1O)CCNC[C@H]2c1ccccc1 | 3%[21.7 µM] | 13µM* | nt | 5% | -18% | 5%
S=c1[nH]nc(COc2ccccc2)n1/N=C/c1ccc(Br)s1 | -23% | -5% | 11% | -56% | 10µM* | ?
Clc1ccc(Nc2ccccc2)nn1 | 7% | 1% | -16%[9.22 µM] | 4%[10 µM] | nt | 21%
O=C(N/C(=C\c1ccc([N+](=O)[O-])cc1)C(=O)N1CCCCC1)c1ccccc1 | -9% | 0% | -37% | -24% | nt | 2%
Cc1ccc(-n2c(N)c(C(=O)N3CCOCC3)sc2=S)cc1 | -8% | ? | ? | -17%[0.074 µM] | 10µM* | 3.2µM*
O=C(O)CCn1c(-c2ccccc2)cc2ccccc21 | -7% | -6% | 6%[9.22 µM] | 22%[10 µM] | nt | ?
CC(C)CN1C(=O)c2ccc(C(=O)Nc3ccncc3)cc2C1=O | 4% | 6% | 12%[9.22 µM] | 1% | -3% | 0.63µM*
CC1CC(=O)NN1C(=O)c1ccccc1 (stereo not given) | -2% | 0% | 20%[9.22 µM] | 26%[10 µM] | nt | -4%
Cc1ccc(NC(=O)Cn2nc(C)c(S(=O)(=O)N(C)C)c2C)cc1 | 7% | 10% | 7% | 6% | nt | 0%
SMILES | CBFb-RUNX1 inh | JMJD2E inh | HttQ103 aggreg | HTT cytoprotect | HPGD block | ALDH1A1 block
Nc1nc(N)nc(-c2ccc(Cl)cc2)n1 | -2% | 13% | -5%[9.22 µM] | -21% | -7% | 14%
COc1ccc(N2CCN(C(=O)c3ccc(Br)cc3)CC2)c([N+](=O)[O-])c1 | -15% | -6% | -25% | ? | nt | 13µM*
CCOC(=O)c1ccc(Oc2nc(N(C)C)nc(N3CCOCC3)n2)cc1 | 10% | 2% | -15%[9.22 µM] | -15% | nt | 15%
CCOc1ccc(NC(=O)c2cc(F)c(F)cc2Cl)cc1OCC | -11% | -3% | 23% | -34% | nt | 4%
COc1cc([N+](=O)[O-])cc(/C=N/N(CCC#N)C(C)=O)c1O | -5% | -12% | nt | nt | nt | 10µM*
S=c1nc(-c2csc3c2CCCC3)[nH][nH]1 | -19% | -6% | 12%[9.22 µM] | 4%[10 µM] | nt | 11µM*
N#Cc1c(/N=C/c2ccco2)sc2c1CCCCC2 | -24% | 0% | -27% | -14% | -28% | 14µM*
CC(NC(=O)CSc1ccccc1C(=O)O)C1CC2CCC1C2 (stereo not given) | 27% | -3% | -2% | 0% | nt | ?
COc1cc(Cl)cc(C2NC(=O)NC(C)=C2C(C)=O)c1OCC(=O)O (stereo not given) | -4% | -5% | 10% | 12%[10 µM] | -9% | 2.2µM*
O=C(NC(=S)Nc1cccc2ncccc12)c1ccccc1 | 18% | -24% | -10% | -20%[10 µM] | nt | 14µM*
CSc1nnc(-c2cnccn2)n1CCCN1CCCC1=O | 2% | -2% | 7% | -8% | 0% | 2%
CCOC(=O)c1ccccc1Nc1cc(C)nc2nc(C)nn12 | -3% | 4% | -5% | -10%[10 µM] | 2.2µM* | 5%
CCCn1c(NCc2cc(OC)ccc2OC)nc2ccccc21 | -25% | -9% | 20µM* | -15%[0.074 µM] | -9% | ?
O=C(CN1C(=O)c2ccccc2C1=O)[C@@H](O)CN1C(=O)c2ccccc2C1=O | nt | nt | nt | 3%[10 µM] | 2% | ?
Cc1ccc(N(C(=O)C2CCC(=O)N2)C2(C(=O)NC3CCCC3)CCCCC2)cc1 (stereo not given) | -2% | -3% | 13% | 4% | 6% | -6%
ClCC1CN(Cc2ccccc2Cl)CCO1 (stereo not given) | 6% | 5% | 15% | 8% | nt | 0%
O=c1[nH]c(SCc2ccc(Cl)cc2)nc2[nH]ncc12 | 2% | 2% | -8% | -21% | nt | 8%
